Screening data from PubChem BioAssay.
AmpC inh no detg: inhibitors of E. coli AmpC beta-lactamase without detergent. P00811. AmpC nitrocefin hydrolysis, absorbance 480 nm, 0.0001% Triton. Potency, µM (highest dose often 57.1 µM), inactives show at the highest dose activity change, negative = inhibition, most hits filed as inhibitors. hit rate 0.52% among 330,000;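 also: plate controls were no compound for no effect and no enzyme for full effect; nearly all actives have a fitted effect of over 20% in size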
Target sequence (P00811 whole entry, looked up): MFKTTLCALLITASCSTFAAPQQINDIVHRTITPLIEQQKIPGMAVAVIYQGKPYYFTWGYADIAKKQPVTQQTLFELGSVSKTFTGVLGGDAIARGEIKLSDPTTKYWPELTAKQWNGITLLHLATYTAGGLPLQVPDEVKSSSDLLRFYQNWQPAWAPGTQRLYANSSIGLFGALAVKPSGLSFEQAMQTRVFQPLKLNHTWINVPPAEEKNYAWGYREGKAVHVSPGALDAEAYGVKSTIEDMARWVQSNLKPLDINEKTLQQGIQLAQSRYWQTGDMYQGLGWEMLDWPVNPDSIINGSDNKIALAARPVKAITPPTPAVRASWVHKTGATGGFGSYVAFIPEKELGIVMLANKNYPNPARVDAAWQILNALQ
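AmpC (5.3 nM in the dispensed reagent) in 20 mM phosphate pH 7.0 with 0.01% (detergent screen) or 0.0001% Triton X-100 was preincubated with compounds for 15 min at room temperature. Nitrocefin was then added from an 800 uM solution, and hydrolysis was followed at 480 nm.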
Pf growth 96h: P. falciparum growth inhibition at 96 hour, primary screen for plastid delayed-death inhibitors; Potency, µM (highest dose often 28.7 µM), for the others: top-dose activity change, negative = inhibition, usual class: inhibitors; P. falciparum luciferase reporter growth, 96 h; hit rate 6.9% among 320,000; AID 504834
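Infected RBCs, 2% Hct / 0.05% parasitemia final; luciferase-reporter P. falciparum; cpd 96 h, 37 C, 5% CO2; luciferase detection reagent; luminescence.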
AMA1 RON2 block: disrupts binding of P. falciparum AMA1 to RON2. AlphaScreen AMA1-biotinylated RON2 peptide binding. Potency, µM (titrated, usually from 58.2 µM), inactives show at the top dose activity change, negative = inhibition, usual class: inhibitors. hit rate 0.2% among 360,000. AID 720542;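 also: 0% = vehicle wells and -100% = peptide control; nearly all actives have a fitted effect of over 45% in size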
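AMA1 (3D7) with his tag at 25 nM final met compounds first, then biotinylated RON2 peptide at 25 nM; detection used donor plus acceptor beads, 10 µg/mL apiece, read by AlphaScreen after 30 min at room temperature.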
Pf growth 48h: inhibits P. falciparum growth in the first generation, 48 h | P. falciparum luciferase growth in erythrocytes, 48 h | Potency, µM (doses to about 28.7 µM), inactives show at the top dose activity change, negative = inhibition, actives largely listed as inhibitors | hit rate 5.9% among 310,000 | AID 504832
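In quantitative HTS format, infected erythrocytes bearing luciferase-reporter parasites were treated for a single generation at 37 C. Luminescence after adding detection reagent served as the growth measure.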
AmpC inh detg: blocks E. coli AmpC beta-lactamase in detergent assay; P00811; AmpC hydrolysis of nitrocefin, absorbance 480 nm, 0.01% Triton; Potency, µM (doses to about 114 µM), inactives show at the top dose activity change, negative = inhibition, hits mostly inhibitors; hit rate 0.041% among 370,000; AID 485294;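 also: 0% = no-compound wells and -100% = no-enzyme wells; nearly all actives have a fitted effect of over 25% in size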
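AmpC (5.3 nM in the dispensed reagent) in 20 mM phosphate pH 7.0 with 0.01% (detergent screen) or 0.0001% Triton X-100 was preincubated with compounds for 15 min at room temperature. Nitrocefin was then added from an 800 uM solution, and hydrolysis was followed at 480 nm.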
HCV inhibitor: HCV inhibition. Huh7.5.1 HCVcc-Cre infection, luciferase reporter, 44 h. Potency, µM (series often up to 41.8 µM), for inactives: top-dose activity change, negative = inhibition, usual class: inhibitors. hit rate 3.4% among 340,000
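A cell-based infection assay in which seeded cells (1,000 per well) receive test compound after 4 h, are inoculated with HCVcc-Cre at approximately 0.5 moi, and are incubated 44 h before luminescence detection.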
* marks the source's active call; other numbers are inactive results; ? = inconclusive; . = not tested or not shown; [ ] = remark or other dose. Compounds with a hit are over-represented: about 11% of the library has one in this group of screens. Calls follow the shape of the dose curve; as a rule, active = well fitted curve in the direction sought with a large enough effect; inconclusive = small, poorly fitted or top-dose-only effect, or another doubt; inactive = no such curve, though single readings can be large; an effect the other way counts as inactive or inconclusive. Unless noted, % is scaled to controls: 0 for no effect and ±100 for the full control effect; potency is read from the fitted curve at half-maximal effect.

SMILES	AmpC inh no detg	Pf growth 96h	AMA1 RON2 block	Pf growth 48h	AmpC inh detg	HCV inhibitor
O=C(Nc1nc2cc3c(cc2s1)OCO3)C1CC1	-26%	95%	-7%	81%	-7%	10µM*
CCCCS(=O)(=O)Nc1ccc2c(c1)ncn2C1CCCCC1	-14%	.	4%	-24%	1%	?
CCOc1ccc(C(=O)NCCc2sc(-c3cccc(F)c3)nc2C)cc1OCC	.	.	.	.	11%	.
Cc1ccc(CNC(=O)CN(C(=O)C2(C)CC(=O)N=C3C=CC=CN32)c2cc(C)ccc2C)cc1 (stereo unspecified)	6%	-13%	-17%	-3%	-11%	1%
CCN1CCN(c2cc(C)c3cc(NC(=O)CCC(=O)Nc4ccc(OC)cc4OC)ccc3n2)CC1	72%	?	-2%	13µM*	2%	?
Cc1c(C(=O)Nc2cccc(C(F)(F)F)c2)oc2ccc(S(=O)(=O)N(C)C3CCCCC3)cc12	.	.	.	.	4%	.
Cc1nn(C(=O)COc2ccccc2)c(C)c1Sc1ccccc1	.	.	.	.	9%	.
CCOC(=O)C1CCCN(C(=O)c2cc(S(=O)(=O)N3CCCCCC3)ccc2OC)C1 (stereo unspecified)	30%	9.3µM*	63%	9.3µM*	-4%	7%
Cc1c(C)n(CC(O)CN2CCCCCC2)c2ccccc12 (stereo unspecified)	-5%	185%	5%	?	?	-21%
COc1cc(NC(=O)c2ccco2)c(C(=O)O)cc1OC	-4%	166%	9%	1%	1%	4%
CCOC(=O)C1=C(CN2CCN(C(=O)OCC)CC2)NC(=O)NC1c1ccc2c(c1)OCO2 (stereo unspecified)	86%	24%	3%	?	7%	?
C#CCOCCOCCOCCNc1nc(N2CCOCC2)nc(N2CCN(C(=O)[C@H]([C@@H](C)CC)n3cc([C@@H](N)Cc4ccc(O)cc4)nn3)CC2)n1	155%	?	11%	1.5µM*	5%	3%
COc1ccc(CCc2cc(OC)cc(=O)o2)cc1	-3%	1.9µM*	8%	9%	8%	6%
CCOCCCNC(=O)c1cn(CC)c2ccc(S(=O)(=O)N3CCOCC3)cc2c1=O	61%	10µM*	-2%	-10%	5%	18%
COc1cc(C)cc2oc(=O)c(CC(=O)NCCc3ccc(Cl)cc3)c(C)c12	.	.	.	.	6%	.
COc1ccc(CCNC(=O)CSc2nn(-c3ccccc3)c(=S)s2)cc1OC	17%	?	4%	10µM*	?	?
COCCN1CN=C(Nc2nc(C)c3ccc(C)cc3n2)NC1	-30%	3%	.	2.1µM*	-13%	.
CC1(C)Cc2c(cnn2-c2cccc(F)c2)C(NC(=O)c2csnn2)C1 (stereo unspecified)	-6%	6.6µM*	-6%	39%	6%	-20%
Cc1ccccc1Nc1cc(C)c2c(O)cccc2n1	-15%	14%	-5%	?	?	-5%[8.37 µM]
CCCCn1c(C2CCCCC2)nc2cc3[nH]c(=O)c(C(C)C)nc3cc21	160%	9.3µM*	17%	-8%	1%	?
Cc1ccc(C2C3=C(CCCC3=O)OC3=C2C(=O)CCC3)cc1	2%	37%	1%	1%	-10%	24%
COc1ccc(-c2csc3nc(C)nc(N4CCCCC4)c23)cc1OC	34%	4.7µM*	-19%	?	?	?
CCc1cnc2c(c1SCC(=O)Nc1ccc(OC)c(OC)c1)c(=O)n(C)c(=O)n2C	.	.	.	.	2%	.
O=C(NCCCCc1ccccc1)c1ccccc1	-32%	?	-2%	3%	-5%	1%
Cc1ccc2nc(NCc3ccccc3)[nH]c2c1	-43%	1.2µM*	-8%	?	-2%	?
SMILES	AmpC inh no detg	Pf growth 96h	AMA1 RON2 block	Pf growth 48h	AmpC inh detg	HCV inhibitor
COc1cc2c(cc1OC)C(c1cccs1)N(C(=S)NC(C)C)CC2 (stereo unspecified)	42%	?	-9%	2.6µM*	-10%	?
COc1ccc(C)cc1NC(=O)C1CCC(CNS(=O)(=O)c2ccc3c(c2)CCCC(=O)N3)CC1 (stereo unspecified)	.	.	.	.	3%	.
Cc1cccc([N+](=O)[O-])c1NC(=O)CN(Cc1ccccc1)Cc1ccccc1	-10%	8.3µM*	1%	?	-5%	?
CCc1ccc(S(=O)(=O)c2cn(Cc3ccccc3)c3cc(N4CCCC4)c(F)cc3c2=O)cc1	.	.	.	.	-7%	.
COC(=O)C1(C)NC(c2cccc(C)c2)C2C(=O)N(c3ccc(F)cc3)C(=O)C21 (stereo unspecified)	-16%	3.7µM*	7%	-4%	8%	6%
Cc1ccc(SC(C)C(=O)N2CCN(c3ccccc3)CC2)cc1 (stereo unspecified)	57%	8.3µM*	-6%	27%	3%	19%
CN(C(=O)COC(=O)c1ccccc1Nc1ccccc1)c1c(N)n(Cc2ccccc2)c(=O)[nH]c1=O	-3%	?	-3%	?	2%	?
CC(NCc1ccccc1O)C12CC3CC(CC(C3)C1)C2 (stereo unspecified)	-28%	0.1µM*	-6%	0.066µM*	3%	-5%
COc1ccc(NC(=O)C(=O)Nc2ccc3nc4n(c(=O)c3c2)CCCCC4)c(OC)c1	.	.	.	.	-6%	.
COc1ccc(C2(C)NC(=O)N(CC(=O)c3cc(C)n(C4CC4)c3C)C2=O)cc1 (stereo unspecified)	25%	3.7µM*	-1%	?	1%	11%
O=C(CN(Cc1ccco1)Cc1cccs1)N1CCN(S(=O)(=O)c2cccc(F)c2)CC1	63%	?	1%	13µM*	9%	?
O=C(O)c1ccc(CNCc2cc(Cl)ccc2O)cc1	-1%	?	-3%	24%	0%	24%
O=C(CSc1nc2ccsc2c(=O)n1Cc1ccc(C(=O)O)cc1)NCc1ccco1	-14%	-13%	3%	-10%	?	21%
O=C(Cn1cc(S(=O)(=O)Cc2cccc(Cl)c2)c2ccccc21)Nc1ccccc1C(F)(F)F	.	.	.	.	10%	.
COc1ccc(N2Cc3cccc(C(=O)Nc4cccc(F)c4)c3C2=O)cc1	.	.	.	.	1%	.
COc1cc(NS(=O)(=O)c2cc3c(cc2C)N(C)CCO3)cc(OC)c1OC	.	.	.	.	26%	.
COc1ccc(-c2coc3c2c(C)cc2oc(=O)c(CC(=O)O)c(C)c23)cc1	.	.	.	.	19%	.
Cc1cccc(C(=O)N2CCC(=O)N(C(COCc3ccccc3)Cc3ccccc3)CC2)c1 (stereo unspecified)	129%	13µM*	-22%	-23%	-11%	-20%
CCCS(=O)(=O)n1nc(-c2ccc(C)cc2)cc1N	-15%	4.7µM*	4%	.	?	-19%
